Laboratory results published in ChEMBL document CHEMBL3988442, “University of Dundee, Small-Polar-MMV Screening Library” (2021).
Among all 69,000 compounds or so, about 950 (1.4%) showed an effect of 50% or more. What follows is part of a selection rich in strong results, with near analogues and random picks from the rest.

test system: Mycobacterium tuberculosis; assay: Cornell M. t heat shock assay; type: functional, organism-based; set-up: dose or concentration left out as unconfirmed; further: in the data most compounds retested in dose-response had high values

SMILES	Percent Effect [%]
CC(=O)N1CCC2(CCCN2Cc2cnn(C)c2)CC1.O=C(O)C(F)(F)F	-13.44
Cc1nc(C(C)NC(=O)NCc2nccn2CC(C)C)cs1 (stereo unspecified)	0.1192
CCOC1COC2(CCN(CC3CCOCC3)CC2)C1.O=C(O)C(F)(F)F (stereo unspecified)	-19.84
CCCOCC(=O)N1CCCN(Cc2csc(CC)n2)CC1	22.03
CCCc1nc(CNCC2CCCN2c2cccnn2)cs1 (stereo unspecified)	2.805
Cl.Cl.Clc1cccc(C[C@@H]2NCCC[C@@H]2Nc2cccc(Cl)c2)c1	105.7
CC(C)CN1C(=O)C2(CCN(Cc3cccs3)C2)c2ccccc21.O=C(O)C(F)(F)F (stereo unspecified)	9.511
O=C(O)C(F)(F)F.O=C(O)C(F)(F)F.c1cnc(N2CCOC3(CCN(CC4CCCCC4)CC3)C2)nc1	13.11
CCCC(CNc1cc(C(C)C)nc2ccnn12)N(C)C (stereo unspecified)	105.9
CNC(=O)CN1CCCC12CCN(C(=O)c1ccsc1)CC2.O=C(O)C(F)(F)F	-20.96
CN(Cc1ncc(C(C)(C)C)o1)CC1CCCN1c1cccnn1 (stereo unspecified)	66
CC(C)[C@H](N)C(=O)N1CCCC(C2=Nc3ccccc3S(=O)(=O)N2)C1.Cl (stereo partly specified)	13.38
COCCn1c2c(ccc1=O)CC(NCc1cccnc1OC)CC2.O=C(O)C(F)(F)F.O=C(O)C(F)(F)F (stereo unspecified)	19.47
O=C(C1NCCc2[nH]cnc21)N1CCC2(CC1)CNc1ccccc12 (stereo unspecified)	80.65
COc1ccc(CN2CCC3(CC2)CC(CC(=O)NC(C)C)CO3)cc1.O=C(O)C(F)(F)F (stereo unspecified)	0.5964
CN(C)[C@@H]1CCN(C(=O)c2ccccn2)[C@H]1Cc1cnn(C)c1	76.59
CC1COC2(CCN(C(=O)Cc3ccncc3)CC2)C1.O=C(O)C(F)(F)F (stereo unspecified)	19.29
CN(C)CCOCc1nnc2n1CCN(CC1CC1)CC2.O=C(O)C(F)(F)F.O=C(O)C(F)(F)F	-19.96
Cc1cc(CN2CC[C@H]3C(=O)N(c4ccccc4)CCO[C@H]3C2)no1.O=C(O)C(F)(F)F	-6.692
O=C(O)C(F)(F)F.O=C(O)C(F)(F)F.c1ccc(OCC2C[C@@H]3[C@@H](C2)OCCN3Cc2ccoc2)nc1 (stereo partly specified)	14.26
Cc1ccn(-c2ccccc2NCc2ccccn2)n1	31.75
Cc1nc(N2CCC(O)(c3ccccc3)CC2)c2c(C)nn(C)c2n1	12.95
CCN1CCC2(CCN(c3ncccn3)CC2)C1=O.O=C(O)C(F)(F)F	-1.865

SMILES	Percent Effect [%]
Cc1nc(C2CCN(C)CC2)cc(N2CCOc3ccc(Cl)cc3C2)n1	-13.3
O=C(O)C(F)(F)F.O=C(O)C(F)(F)F.c1cc(CN2CCc3ncc(CN4CCCCC4)n3CC2)cs1	-20.06
O=C(C1CCCO1)N1CCc2ncnc(NC3CCC3)c2CC1.O=C(O)C(F)(F)F (stereo unspecified)	-8.605
O=C(C[C@@H]1COC[C@H]2CN(C(=O)c3cccnc3)C[C@@H]12)N1CCOCC1.O=C(O)C(F)(F)F	-5.703
Cc1cc(NCc2ccc(O)cc2)n2nc(C)cc2n1	21.53
CN(Cc1coc(-c2ccccc2)n1)CC1CCCN1c1cccnn1 (stereo unspecified)	7.112
Cl.Cl.O=C(NCc1cncc2c1CCN(C1CCOCC1)C2)c1ccco1	7.016
Cc1cs/c(=N/C(=O)c2csc(NCC(C)C)n2)[nH]1	102.2
c1ccc2nc(N3CCOC(Cn4cccn4)C3)cnc2c1 (stereo unspecified)	-17.06
Cc1cc(N[C@@H](CO)c2ccccc2)n2nc(C)c(C)c2n1	11.1
COCc1nnc(C(=O)N(C)Cc2ccc(OC)cc2)o1	51.18
O=C(NCC1CC1)c1nnc2ccc(Cl)cc2n1	102.8
O=C(O)C(F)(F)F.O=C(c1cccnc1)N1C[C@H]2CN(Cc3cccc(F)c3)C(=O)[C@H]2C1	-29.23
O=C(O)C(F)(F)F.O=C1NCCN(CC2CC2)C12CCN(Cc1ccccc1)CC2	-29.41
CCc1cnc(CN(C)C2CCN(CCc3cccs3)C2)o1 (stereo unspecified)	-5.267
Cn1cc(CN2CCc3c(nc(-c4ccccn4)[nH]c3=O)C2)cn1	-205.6
Cl.NCc1ccc(Oc2ccc(F)c(F)c2)cc1C(F)(F)F	1.199
c1ccc(Cn2ccnc2CN2CCCC2c2noc(C3CC3)n2)cc1 (stereo unspecified)	104.2
NC(=O)CC1CC2(CCNCC2)c2cc(F)ccc21.O=C(O)C(F)(F)F (stereo unspecified)	15.23
COC(=O)N1C[C@H]2CC[C@@H]1CN(Cc1cscn1)C2	1.905
COc1ncccc1CN1C[C@H]2CCN(c3ccc(C)nn3)C[C@H]2C1.O=C(O)C(F)(F)F	16.3
CCN(Cc1noc(C)n1)C(=O)CC1C(=O)NCCN1CC(C)(C)C (stereo unspecified)	-17.37
O=C(O)C(F)(F)F.O=C(O)C(F)(F)F.O=C1CC[C@H]2[C@H](CCN2Cc2ccccn2)N1CC1CCOCC1	-34.7
